Measurements reported in PubChem BioAssay.
The source made the active and inactive calls.

Tests used:
[1] = small molecules captured by biotinylated probe aFSTL3 – biochemical, small-molecule microarray, fluorescence 635/667, stem cell growth factor project, primary screen (AID 1064); conditions: higher = more signal;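 also: measures binding of the biotinylated anti-FSTL3 antibody to printed compounds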
[2] = binders from COS7 lysate, DM2A8 probe, primary screen, torsin A project, cell lysate, small-molecule microarray, fluorescence 635/667 (AID 1065); conditions: higher = more signal, COS7 lysate expressing mutant human TOR1A
[3] = small molecules captured by biotinylated probe aFGF2 – biochemical, small-molecule microarray, fluorescence 635/667, stem cell growth factor project, primary screen (AID 1067); conditions: higher = more signal;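 also: measures binding of biotinylated aFGF2 protein to printed compounds on slides; z-score merges feature fluorescence and signal-to-noise across triplicate slides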
[4] = small molecules captured by biotinylated probe aFGF10 – biochemical, small-molecule microarray, fluorescence 635/667, stem cell growth factor project, primary screen (AID 1071); conditions: higher = more signal;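 also: score merges 667 nm spot intensity and signal to noise from triplicate slides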
[5] = target: Neurogenic locus notch homolog protein 2 (Homo sapiens) (UniProt Q04721); assay: small molecules binding Notch2 protein – biochemical, small-molecule microarray, 635 nm fluorescence, stem cell growth factors, primary screen (AID 1073); conditions: higher = more signal
[6] = target: Pro-neuregulin-1, membrane-bound isoform (Homo sapiens) (UniProt Q02297); assay: small molecules binding neuregulin-1 protein – biochemical, small-molecule microarray, fluorescence 635/667, psychiatric disease protein project, primary screen (AID 1075); conditions: NRG1 binding, 635 nm fluorescence, higher = more signal;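 also: score combines 667 nm spot fluorescence with signal to noise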
Sequence of Pro-neuregulin-1, membrane-bound isoform (Homo sapiens) (Q02297 whole entry, looked up, the tested form may be a part, canonical isoform): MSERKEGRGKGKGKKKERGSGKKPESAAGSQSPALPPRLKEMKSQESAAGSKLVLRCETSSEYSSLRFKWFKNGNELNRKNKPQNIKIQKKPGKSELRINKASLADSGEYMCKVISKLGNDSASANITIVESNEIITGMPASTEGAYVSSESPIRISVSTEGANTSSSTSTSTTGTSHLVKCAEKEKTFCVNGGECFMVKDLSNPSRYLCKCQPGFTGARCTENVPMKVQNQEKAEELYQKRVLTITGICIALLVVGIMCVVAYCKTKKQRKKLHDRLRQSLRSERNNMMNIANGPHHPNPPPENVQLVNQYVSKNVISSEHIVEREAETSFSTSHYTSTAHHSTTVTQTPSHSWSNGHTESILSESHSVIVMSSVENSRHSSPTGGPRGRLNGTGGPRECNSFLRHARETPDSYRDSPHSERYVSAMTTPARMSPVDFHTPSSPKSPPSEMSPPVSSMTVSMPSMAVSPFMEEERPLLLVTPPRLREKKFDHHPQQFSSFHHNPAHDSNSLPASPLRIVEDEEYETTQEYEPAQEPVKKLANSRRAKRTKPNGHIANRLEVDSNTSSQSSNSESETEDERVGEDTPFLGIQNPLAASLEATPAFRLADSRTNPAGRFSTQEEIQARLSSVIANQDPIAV

[7] = system: Neuregulin-1 EGF-like domain; assay: small molecules binding NRG1 EGF domain – biochemical, small-molecule microarray, 635 nm fluorescence, primary screen (AID 1081); conditions: higher = more signal;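 also: binding of the protein to compounds printed on small-molecule microarray slides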
[8] = FRG1 expression reporter modulators in myotubes – cell-based, C2C12 myotubes, firefly/Renilla luciferase, luminescence, FRG1 inhibition for FSHD, primary screen (AID 1084); conditions: FRG1 promoter luciferase, higher = more signal, called active from +8 up or from −8 down
[9] = small molecules captured by biotinylated probe aFST – biochemical, small-molecule microarray, fluorescence 635/667, stem cell growth factor project, primary screen (AID 1086); conditions: higher = more signal;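 also: score merges 667 nm fluorescence with signal-to-noise of each printed compound spot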
[10] = binders of probe aHhip on microarray, primary screen, stem cell growth factor project, biochemical, small-molecule microarray, fluorescence 635/667 (AID 1087); conditions: higher = more signal;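 also: score merges spot fluorescence at 667nm with spot signal to noise ratio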
[11] = system: PRMT1 (protein arginine N-methyltransferase 1); assay: small molecules binding arginine methyltransferase PRMT1 – biochemical, small-molecule microarray, 635 nm fluorescence, primary screen (AID 1088); conditions: higher = more signal;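 also: binding of Prmt1 protein to compounds spotted on small-molecule microarray slides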
[12] = growth effects on S. cerevisiae YJM789 – YJM789 clinical isolate, OD600, 24 h, basal, primary screen (AID 1089); conditions: higher = more signal, called active from +8 up or from −8 down;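 also: growth of clinical yeast isolate S. cerevisiae YJM 789 seeded 1000 cells per well; test concentration not given here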
[13] = S. pombe growth modifiers, basal conditions – strain 972, OD600, 24 h, no modulator, primary screen (AID 1090);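 also: basal condition with compound alone and no growth modifier present; test concentration not given here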; conditions: S. pombe 972 growth, higher = more signal, called active from +8 up or from −8 down
[14] = budding yeast growth modifiers under rapamycin – strain BY4716, OD600, 96 h, primary screen (AID 1091); also: test concentration not given here; conditions: S. cerevisiae BY4716 + rapamycin, higher = more signal, called active from +8 up or from −8 down
[15] = target: Torsin-1A-interacting protein 2 (Homo sapiens) (UniProt Q8NFQ8); assay: small molecules binding lysate-expressed LULL1 – cell lysate, human LULL1 lysate, 635/667 nm fluorescence, primary screen (AID 1092); conditions: small-molecule microarray, hLULL1 lysate binding, 635 nm fluorescence; higher = more signal;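 also: probe is lysate of COS7 cells overexpressing human LULL1; score merges per-feature 667 nm fluorescence with signal-to-noise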
Sequence of Torsin-1A-interacting protein 2 (Homo sapiens) (Q8NFQ8 whole entry, looked up): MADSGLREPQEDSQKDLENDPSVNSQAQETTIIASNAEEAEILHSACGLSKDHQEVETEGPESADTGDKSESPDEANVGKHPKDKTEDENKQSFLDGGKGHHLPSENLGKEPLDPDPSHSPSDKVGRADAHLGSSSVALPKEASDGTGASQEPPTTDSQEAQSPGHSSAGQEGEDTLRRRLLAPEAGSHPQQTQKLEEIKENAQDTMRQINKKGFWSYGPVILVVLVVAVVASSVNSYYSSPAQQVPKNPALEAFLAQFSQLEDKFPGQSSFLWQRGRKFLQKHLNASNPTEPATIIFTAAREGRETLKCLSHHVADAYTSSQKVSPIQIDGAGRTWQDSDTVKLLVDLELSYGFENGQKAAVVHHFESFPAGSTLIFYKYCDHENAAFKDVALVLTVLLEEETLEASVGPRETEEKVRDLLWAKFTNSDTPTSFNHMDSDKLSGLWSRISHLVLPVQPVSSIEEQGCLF

[16] = optical density change of DRC41 E. coli – strain DRC41, OD650, 24 h, E. coli filamentation project, primary screen (AID 1093);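 also: MC1000 strain lacking acrAB efflux and sulA so SOS filamentation is blocked; test concentration not given here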; conditions: E. coli DRC41 growth, higher = more signal, called active from +8 up or from −8 down
[17] = probe aLefty2 binding to arrayed compounds – biochemical, biotinylated probe, 635/667 nm fluorescence, primary screen (AID 1094); conditions: small-molecule microarray, higher = more signal;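 also: score merges spot fluorescence near 667 nm with spot signal-to-noise ratio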
[18] = system: Noggin (protein binding on small-molecule microarray); assay: small molecules binding Noggin protein – biochemical, 635/667 nm fluorescence, primary screen (AID 1095); conditions: 635 nm fluorescence, higher = more signal;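 also: score merges 667 nm feature fluorescence with signal to noise over triplicate slides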
[19] = target: Neurogenic locus notch homolog protein 3 (Homo sapiens) (UniProt Q9UM47); assay: small molecules binding NOTCH3 protein – biochemical, 635/667 nm fluorescence, primary screen (AID 1096); conditions: small-molecule microarray, 635 nm fluorescence, higher = more signal
Sequence of Neurogenic locus notch homolog protein 3 (Homo sapiens) (Q9UM47 whole entry, looked up): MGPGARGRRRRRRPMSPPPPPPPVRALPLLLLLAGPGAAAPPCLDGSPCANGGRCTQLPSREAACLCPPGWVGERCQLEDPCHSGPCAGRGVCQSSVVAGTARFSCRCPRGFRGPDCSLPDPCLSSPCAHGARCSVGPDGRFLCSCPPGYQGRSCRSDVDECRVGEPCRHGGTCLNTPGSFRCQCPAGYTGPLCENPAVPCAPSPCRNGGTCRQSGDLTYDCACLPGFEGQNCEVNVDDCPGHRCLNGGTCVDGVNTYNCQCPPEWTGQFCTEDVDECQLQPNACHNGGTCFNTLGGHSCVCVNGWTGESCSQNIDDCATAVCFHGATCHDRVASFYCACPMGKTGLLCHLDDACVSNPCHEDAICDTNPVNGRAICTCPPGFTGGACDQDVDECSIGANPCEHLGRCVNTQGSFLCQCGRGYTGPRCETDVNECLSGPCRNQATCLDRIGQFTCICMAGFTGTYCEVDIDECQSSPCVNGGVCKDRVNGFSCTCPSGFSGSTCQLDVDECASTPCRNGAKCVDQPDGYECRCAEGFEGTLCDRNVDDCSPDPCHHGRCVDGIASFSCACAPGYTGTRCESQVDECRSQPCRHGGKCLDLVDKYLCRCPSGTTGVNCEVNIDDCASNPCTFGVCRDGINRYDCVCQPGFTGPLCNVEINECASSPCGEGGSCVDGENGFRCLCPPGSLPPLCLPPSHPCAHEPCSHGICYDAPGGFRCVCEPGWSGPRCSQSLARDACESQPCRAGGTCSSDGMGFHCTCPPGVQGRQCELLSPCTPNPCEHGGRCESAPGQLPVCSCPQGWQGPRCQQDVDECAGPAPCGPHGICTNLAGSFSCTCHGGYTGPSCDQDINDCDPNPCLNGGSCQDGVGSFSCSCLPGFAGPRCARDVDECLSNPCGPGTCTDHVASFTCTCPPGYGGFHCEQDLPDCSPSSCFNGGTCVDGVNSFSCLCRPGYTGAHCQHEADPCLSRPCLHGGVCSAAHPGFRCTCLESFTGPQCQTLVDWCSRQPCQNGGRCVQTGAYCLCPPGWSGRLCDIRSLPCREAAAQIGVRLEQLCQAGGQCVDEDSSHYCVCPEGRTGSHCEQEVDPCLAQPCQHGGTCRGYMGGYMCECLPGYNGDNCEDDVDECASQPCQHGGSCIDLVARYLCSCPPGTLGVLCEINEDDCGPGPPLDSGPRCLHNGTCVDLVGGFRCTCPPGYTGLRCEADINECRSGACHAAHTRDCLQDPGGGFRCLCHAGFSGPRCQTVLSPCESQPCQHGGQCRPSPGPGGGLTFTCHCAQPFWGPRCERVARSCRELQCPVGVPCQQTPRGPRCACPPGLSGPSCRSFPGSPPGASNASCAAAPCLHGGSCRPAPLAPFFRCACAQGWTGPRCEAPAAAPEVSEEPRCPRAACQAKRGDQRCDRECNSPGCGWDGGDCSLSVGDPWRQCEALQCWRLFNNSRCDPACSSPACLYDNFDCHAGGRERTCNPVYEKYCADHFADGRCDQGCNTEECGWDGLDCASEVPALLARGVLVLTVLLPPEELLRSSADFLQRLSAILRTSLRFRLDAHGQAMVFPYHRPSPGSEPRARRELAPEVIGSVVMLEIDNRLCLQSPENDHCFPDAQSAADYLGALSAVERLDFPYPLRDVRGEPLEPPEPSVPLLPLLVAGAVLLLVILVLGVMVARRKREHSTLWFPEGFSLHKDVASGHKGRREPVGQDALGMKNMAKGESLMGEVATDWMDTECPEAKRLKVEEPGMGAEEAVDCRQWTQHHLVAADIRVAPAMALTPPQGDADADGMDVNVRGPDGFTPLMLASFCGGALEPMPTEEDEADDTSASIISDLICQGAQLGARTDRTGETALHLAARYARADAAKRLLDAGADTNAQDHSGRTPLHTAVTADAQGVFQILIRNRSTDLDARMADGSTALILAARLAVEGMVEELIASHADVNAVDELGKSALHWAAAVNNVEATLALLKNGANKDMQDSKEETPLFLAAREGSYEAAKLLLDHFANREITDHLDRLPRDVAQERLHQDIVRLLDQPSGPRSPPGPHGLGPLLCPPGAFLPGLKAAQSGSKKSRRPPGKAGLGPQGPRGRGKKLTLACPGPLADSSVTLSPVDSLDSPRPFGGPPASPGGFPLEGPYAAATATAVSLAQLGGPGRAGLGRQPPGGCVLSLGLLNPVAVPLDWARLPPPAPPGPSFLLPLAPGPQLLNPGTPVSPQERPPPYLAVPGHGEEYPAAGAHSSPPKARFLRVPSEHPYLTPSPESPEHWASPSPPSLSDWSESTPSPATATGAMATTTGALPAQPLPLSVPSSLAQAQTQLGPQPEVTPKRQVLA

[20] = probe aEGFR binding to arrayed compounds – biochemical, biotinylated probe, 635/667 nm fluorescence, primary screen (AID 1097); conditions: small-molecule microarray, higher = more signal;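 also: probe is a biotinylated anti-EGFR antibody binding compounds printed on slides; score combines fluorescence near 667 nm and signal to noise of each spot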

Structure (SMILES) | composite z-score [1] | composite z-score [2] | composite z-score [3] | composite z-score [4] | composite z-score [5] | composite z-score [6] | composite z-score [7] | z-score [8] | composite z-score [9] | composite z-score [10] | composite z-score [11] | z-score [12] | z-score [13] | z-score [14] | composite z-score [15] | z-score [16] | composite z-score [17] | composite z-score [18] | composite z-score [19] | composite z-score [20]
CCCC=C(CCC)[C@@H](NS(=O)(=O)c1ccc(Cl)cc1)c1ccc(C(=O)OC)cc1 | -0.172 | -0.114 | -0.0841 | 0.484 | 0.41 | -0.194 | 0.866 | 2.58 (inactive) | 0.0699 | -0.236 | 0.687 | -0.288 (inactive) | 0.745 (inactive) | -0.825 (inactive) | 0.735 | 0.0177 (inactive) | 0.0007 | -0.392 | -1.6 | 0.0219
COc1ccc(NN2C(C(O)c3ccc(N(C)C)cc3)C=CC3C(=O)N(C4CCCCC4)C(=O)C32)cc1 (stereo not given) | 0.419 | 0.427 | 0.157 | 1.01 | 1.53 | 1.05 | 1.15 | 0.613 (inactive) | 0.352 | 0.284 | 1.51 | -0.229 (inactive) | 0.594 (inactive) | 0.687 (inactive) | 2.91 | -0.386 (inactive) | 0.329 | 0.134 | 1.09 | 0.174
[N-]=[N+]=Nc1ccccc1C[C@]1(C(=O)N2CCCCC2)COC(c2ccc(OCCCO)cc2)=N1 | -0.11 | 0.0405 | 0.0605 | 0.87 | 0.708 | 1.64 | 0.995 | -2.42 (inactive) | 0.755 | -0.353 | 1.54 | 1.73 (inactive) | -1.72 (inactive) | 32.7 (active) | 3.18 | 1.75 (inactive) | -0.0631 | 0.753 | 1.08 | -0.0828
CN(C)CCCC[C@@H]1NC(=O)[C@H]2C[C@@H](C(=O)NCCCCCN)[C@@H](c3cccc(OCCO)c3)N2C1=O | 1.88 | 2.19 | 0.269 | 0.558 | 1.12 | 2.28 | 1.3 | -0.0269 (inactive) | 1.75 | 1.16 | 1.54 | -0.717 (inactive) | -5.79 (inactive) | -0.503 (inactive) | 2.26 | 1.04 (inactive) | 0.801 | 1.38 | 0.339 | 0.374
C[N+](C)(C)CCCC[C@@H]1NC(=O)[C@@H]2C[C@H](C(=O)NCCCCCCNC(=O)CS)[C@H](c3ccc(O)cc3)N2C1=O | 0.973 | -0.951 | -0.193 | 0.0372 | -1.41 | 0.801 | 1.47 | -0.338 (inactive) | -0.622 | 0.235 | 0.567 | 0.562 (inactive) | -0.0042 (inactive) | 0.525 (inactive) | 0.479 | -0.0327 (inactive) | -0.115 | -0.533 | -0.627 | -0.225
COCCOC(=O)N1C(=O)[C@@]2(c3cc(C#Cc4ccc(OC)cc4)ccc31)[C@H](c1ccc(O)cc1)N1[C@H](c3ccccc3)[C@H](c3ccccc3)OC(=O)[C@H]1[C@@H]2C(=O)Nc1nc2ccccc2s1 | -0.304 | 0.262 | -0.0724 | 0.554 | 1.29 | 1.06 | 1.24 | 2.63 (inactive) | 0.251 | -0.249 | 1.56 | 0.15 (inactive) | 0.0615 (inactive) | 0.684 (inactive) | 2.06 | -0.944 (inactive) | -0.0376 | 1.09 | 1.08 | -0.0103
COC(=O)C[C@H]1O[C@@H](CCc2ccccc2)[C@@H](C)[C@@H]1[Si](C)(C)c1ccc(OC)cc1 | -0.136 | -0.724 | -0.17 | -0.318 | -0.514 | -0.553 | -0.743 | -0.149 (inactive) | -0.165 | -0.137 | -0.604 | 0.425 (inactive) | -0.412 (inactive) | 0.797 (inactive) | -0.722 | -0.67 (inactive) | -0.253 | -0.263 | -0.311 | -0.206
CCCCN1CC=CC23O[C@@H]4/C=C\CCCOC(=O)C4[C@H]2C(=O)N(CCCO)[C@@H]3C1=O (stereo not given in full) | 0.228 | -0.7 | -0.036 | -0.0326 | -0.913 | 0.817 | 1.46 | 0.829 (inactive) | -0.629 | -0.318 | 1.27 | -1.15 (inactive) | -1.04 (inactive) | -0.513 (inactive) | 2.86 | 0.0383 (inactive) | -0.212 | -0.991 | -0.1 | -0.324
O=C1OCCC/C=C\[C@H]2OC34C=CCN(c5ccc6ccccc6c5)C(=O)[C@H]3N(CCCCCO)C(=O)[C@@H]4C12 (stereo not given in full) | 0.149 | -0.763 | -0.195 | -0.759 | -0.367 | -0.634 | -0.773 | 0.815 (inactive) | -0.602 | -0.169 | -1.23 | -1.56 (inactive) | -1.52 (inactive) | -0.419 (inactive) | -1.77 | -0.72 (inactive) | -0.156 | -0.766 | -0.359 | -0.13
O=C1OCCC=C[C@H]2OC34C=CCN(c5ccc(Cl)cc5)C(=O)[C@H]3N(CCCO)C(=O)[C@@H]4C12 (stereo not given in full) | 0.189 | -0.771 | -0.104 | -0.144 | -0.678 | -0.602 | -0.366 | 0.923 (inactive) | -0.155 | -0.236 | -0.827 | -0.0304 (inactive) | -1.36 (inactive) | 0.0341 (inactive) | -1.28 | 1.31 (inactive) | 0.0058 | -0.469 | -0.792 | -0.116
